# Reference: PubChem BioAssay AID624002 (National Center for Advancing Translational Sciences (NCATS), 2012)
# Some of the results follow. Inconclusive results are not listed. Active and inactive are the calls of the source. Calls come from the whole dose curve; as a rule, active = well fitted inhibition curve with a large enough effect; inconclusive = small, poorly fitted or top-dose-only effect; inactive = no such curve, though single readings can be large or run the other way.
# Biological target: Isocitrate dehydrogenase [NADP] cytoplasmic (Homo sapiens) (UniProt O75874)
# Experiment: qHTS for Inhibitors of mutant isocitrate dehydrogenase 1 (IDH1): Confirmation of Cherrypicks; note: nearly all actives have a fitted effect of over 50% in size
# Conditions: IDH1 R132H enzyme, NADPH diaphorase/resazurin fluorescence
# From the text: Malignant glioblastomas (WHO grade IV), including primary and secondary glioblastomas, are among the most lethal with a median survival of one year, and unfortunately they are also the most prevalent type of brain tumors. By and large the standard of care of gliomas remains the use of the oral alkylating agent temozolomide and radiotherapy following surgical tumor resection. There is an urgent unmet medical need for novel therapeutics for gliomas. IDH mutations occur in up to 70% of grade II-IV secondary glioblastomas, and IDH1 R132H is the most prevalent mutation. […] Wild-type IDH1 catalyzes the conversion of isocitrate to -ketoglutarate with the concomitant reduction of NADP+ to NADPH. […] Inhibition of the IDH1 R132H enzymatic reaction leads to an increase in the amount of NADPH relative to a DMSO control and a concomitant increase in the fluorescence of the diaphorase/resazurin enzyme product resorufin at 590 nm. […]
# Enzyme buffer was dispensed into black, solid 1536-well plates at 3 microL/well in 20 mM Tris buffer, pH 7.5, containing final concentrations of 10 mM MgCl2, 20 mM NaCl, 0.001% Tween20, 0.05% BSA, 2 mM beta-ME and 5.2 nM IDH1 R132H. […] The inherent compound fluorescence was measured at this point at 590 nm on a ViewLux plate reader (Ex 525, Em 598, bodipy filter). […] The %Activity was determined from the corrected fluorescence values. […]
# Potency is the fitted concentration of half-maximal effect.
# Sequence of Isocitrate dehydrogenase [NADP] cytoplasmic (Homo sapiens) (O75874 whole entry R132H, change not shown): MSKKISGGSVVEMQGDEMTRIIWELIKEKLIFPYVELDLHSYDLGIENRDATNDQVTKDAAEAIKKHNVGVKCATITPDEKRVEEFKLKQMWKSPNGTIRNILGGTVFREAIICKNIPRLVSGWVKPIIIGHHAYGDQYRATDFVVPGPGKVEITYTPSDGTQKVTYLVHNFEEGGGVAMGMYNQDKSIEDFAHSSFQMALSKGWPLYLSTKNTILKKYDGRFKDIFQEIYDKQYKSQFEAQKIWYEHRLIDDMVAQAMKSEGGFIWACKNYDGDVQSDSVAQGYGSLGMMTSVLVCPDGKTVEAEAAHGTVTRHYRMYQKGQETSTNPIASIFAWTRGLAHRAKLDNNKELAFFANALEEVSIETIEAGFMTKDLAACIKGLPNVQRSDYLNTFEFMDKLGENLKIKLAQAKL
smiles,measurement,value
CC(C)(C)c1ccc(S(=O)(=O)Nc2ccc(O)c(Sc3nc4ccccc4s3)c2)cc1,Potency,15.8 µM (active)
